PubChem BioAssay (Tox21)
Inconclusive results are not listed. Where a call stands in place of a potency, no number is given. Active and inactive are the calls of the source. Unless noted, the call rests on the fitted dose curve; in most records, active means well fitted curve in the direction sought with a large enough effect in the repeat runs; inconclusive means weak or mixed curves; inactive means no such curve, though single readings can be large; an effect the other way counts as inactive or inconclusive.

Assays:
[1] = qHTS assay to identify small molecule antagonists of the glucocorticoid receptor (GR) signaling pathway - cell viability counter screen (AID 720693); further: nearly all actives have a fitted effect of over 55% in size; further: potency means the concentration at half of the fitted maximal effect
[2] = qHTS assay for identifying genotoxic compounds that show differential cytotoxicity against isogenic chicken DT40 cell lines with known DNA damage response pathways - wild type cell line (AID 743012); further: nearly all actives have a fitted effect of over 60% in size; further: potency means the concentration at half of the fitted maximal effect
How it was run: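 CellTiter-Glo luminescence readout of viability in wild type DT40 cells after 40 h compound exposure at 37 C/5% CO2; 300 cells/well; reagent incubated 30 min at room temperature before reading.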

[3] = qHTS assay for identifying genotoxic compounds that show differential cytotoxicity against isogenic chicken DT40 cell lines with known DNA damage response pathways - Rev3 mutant cell line (AID 743014); further: nearly all actives have a fitted effect of over 55% in size; further: potency means the concentration at half of the fitted maximal effect
[4] = qHTS assay for identifying genotoxic compounds that show differential cytotoxicity against isogenic chicken DT40 cell lines with known DNA damage response pathways - Rad54/Ku70 mutant cell line (AID 743015); further: nearly all actives have a fitted effect of over 60% in size; further: potency means the concentration at half of the fitted maximal effect
[5] = qHTS assay to identify small molecule antagonists of the androgen receptor (AR) signaling pathway using the MDA cell line - cell viability counter screen (AID 743041; further: nearly all actives have a fitted effect of over 45% in size)
How it was run: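 Viability read by CellTiter-Fluor fluorescence in the same wells as the antagonist screen, added after 15.5 h of a 16 h, 37C exposure. Human breast carcinoma MDA-kb2 AR-luc cells, compounds co-dosed with agonist R1881.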

[6] = qHTS assay to identify small molecule antagonists of the androgen receptor (AR) signaling pathway - cell viability counter screen (AID 743033; further: nearly all actives have a fitted effect of over 45% in size)
[7] = biological target: Androgen receptor (Homo sapiens) (UniProt P10275); assay: qHTS assay to identify small molecule agonists of the androgen receptor (AR) signaling pathway using the MDA cell line (AID 743040; further: nearly all actives have a fitted effect of over 20% in size)
How it was run: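 Luciferase agonist assay: 16 h compound exposure at 37C without CO2 in MDA-kb2 AR-luc cells, whose MMTV promoter responds to both AR and GR. Luminescence measured after 30 min room-temperature incubation with ONE-Glo.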

[8] = biological target: Androgen receptor (Homo sapiens) (UniProt P10275); assay: qHTS assay to identify small molecule antagonists of the androgen receptor (AR) signaling pathway using the MDA cell line (AID 743042; further: nearly all actives have a fitted effect of over 55% in size; further: potency means the concentration at half of the fitted maximal effect)
How it was run: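 Antagonist mode: compounds plus R1881 agonist added to MDA-kb2 AR-luc cells, incubated 16 h at 37C. Luciferase reporter luminescence quantified, with multiplexed CellTiter-Fluor readout for cell viability.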

[9] = biological target: Androgen receptor (Homo sapiens) (UniProt P10275); assay: qHTS assay to identify small molecule agonists of the androgen receptor (AR) signaling pathway (AID 743036; active means well fitted activation curve with a large enough effect in the signal ratio in the repeat runs, with a control signal flat, not every such curve was filed as active; the % refers to the signal ratio)
How it was run: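 Quantitative HTS of the Tox21 10K library in HEK293 cells bearing a stably integrated UAS-controlled beta-lactamase reporter. Compound exposure lasted 16 h at 37C. Reporter activity was detected by FRET substrate fluorescence after 2 h at room temperature.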

[10] = biological target: Androgen receptor (Homo sapiens) (UniProt P10275); assay: qHTS assay to identify small molecule antagonists of the androgen receptor (AR) signaling pathway (AID 743035; active means well fitted inhibition curve with a large enough effect in the signal ratio in the repeat runs, not every such curve was filed as active; the % refers to the signal ratio)
How it was run: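 AR-bla HEK293 reporter cells; 4 h settle at 37C/5% CO2; compound + R1881 agonist, 16 h at 37C; LiveBLAzer B/G FRET substrate 2 h RT; fluorescence intensity read. qHTS format.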

Androgen receptor (Homo sapiens), sequence (P10275 whole entry, looked up): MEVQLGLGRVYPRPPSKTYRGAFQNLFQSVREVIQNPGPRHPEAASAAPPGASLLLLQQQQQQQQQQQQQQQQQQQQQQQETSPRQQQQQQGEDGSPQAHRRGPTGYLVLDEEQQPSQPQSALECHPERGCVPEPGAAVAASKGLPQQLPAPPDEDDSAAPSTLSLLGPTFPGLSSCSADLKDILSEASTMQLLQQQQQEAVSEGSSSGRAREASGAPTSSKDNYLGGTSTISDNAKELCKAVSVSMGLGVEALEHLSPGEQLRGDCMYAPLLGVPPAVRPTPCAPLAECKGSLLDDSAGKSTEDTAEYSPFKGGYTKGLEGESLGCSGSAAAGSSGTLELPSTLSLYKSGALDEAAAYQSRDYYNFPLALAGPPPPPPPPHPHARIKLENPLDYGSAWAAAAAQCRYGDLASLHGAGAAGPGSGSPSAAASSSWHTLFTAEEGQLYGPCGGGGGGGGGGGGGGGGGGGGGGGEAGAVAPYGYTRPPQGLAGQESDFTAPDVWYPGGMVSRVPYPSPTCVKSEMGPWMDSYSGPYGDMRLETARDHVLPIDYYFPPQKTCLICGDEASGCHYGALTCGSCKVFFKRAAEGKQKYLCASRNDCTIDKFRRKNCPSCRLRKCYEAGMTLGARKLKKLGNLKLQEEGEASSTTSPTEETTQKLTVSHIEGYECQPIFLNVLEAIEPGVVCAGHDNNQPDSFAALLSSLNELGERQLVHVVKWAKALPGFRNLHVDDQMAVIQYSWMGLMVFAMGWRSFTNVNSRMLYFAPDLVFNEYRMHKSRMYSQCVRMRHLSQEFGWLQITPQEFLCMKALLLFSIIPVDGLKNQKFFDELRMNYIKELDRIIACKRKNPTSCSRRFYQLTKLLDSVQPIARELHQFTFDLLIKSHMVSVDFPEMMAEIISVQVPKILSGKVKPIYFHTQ

SMILES: Clc1ccc(C2(Cn3cncn3)CC(Br)CO2)c(Cl)c1 (stereo not drawn)
- Potency [1]: inactive
- Potency [2]: 8.58 µM (active)
- Potency [3]: 8.58 µM (active)
- Potency [4]: 12.1 µM (active)
- Potency [5]: inactive

SMILES: Oc1ccc(Cl)c(Cl)c1Cl
- Potency [1]: inactive
- Potency [2]: inactive
- Potency [3]: inactive
- Potency [4]: inactive
- Potency [5]: inactive

SMILES: O=C(O)C(F)(F)C(F)(F)C(F)(F)C(F)(F)C(F)(F)C(F)(F)C(F)(F)C(F)(F)C(F)(F)C(F)(F)F
- Potency [1]: inactive
- Potency [2]: inactive
- Potency [3]: inactive
- Potency [4]: inactive
- Potency [6]: inactive
- Potency [5]: inactive

SMILES: NS(=O)(=O)C(F)(F)C(F)(F)C(F)(F)C(F)(F)C(F)(F)C(F)(F)C(F)(F)C(F)(F)F
- Potency [1]: 54.9 µM (active)
- Potency [2]: 54.5 µM (active)
- Potency [3]: 34.4 µM (active)
- Potency [6]: inactive
- Potency [7]: inactive
- Potency [8]: 68.6 µM (active)

SMILES: CC1(C)[C@H](C=C(Cl)Cl)[C@@H]1C(=O)O[C@@H](C#N)c1cccc(Oc2ccccc2)c1
- Potency [1]: inactive
- Potency [2]: inactive
- Potency [3]: inactive
- Potency [6]: inactive
- Potency [5]: inactive

SMILES: O=S1OC[C@@H]2[C@H](CO1)[C@]1(Cl)C(Cl)=C(Cl)[C@@]2(Cl)C1(Cl)Cl (stereo partly drawn)
- Potency [1]: inactive
- Potency [2]: 24.3 µM (active)
- Potency [3]: 27.3 µM (active)
- Potency [4]: 30.6 µM (active)
- outcome [9]: inactive
- Potency [7]: inactive
- Potency [5]: inactive

SMILES: CC(C)N(C(=O)COc1nnc(C(F)(F)F)s1)c1ccc(F)cc1
- Potency [1]: inactive
- Potency [2]: 15.4 µM (active)
- Potency [3]: 13.7 µM (active)
- Potency [4]: 15.4 µM (active)
- Potency [5]: inactive

SMILES: CCCCC(CC)COP(=O)(Oc1ccccc1)Oc1ccccc1 (stereo not drawn)
- Potency [1]: inactive
- Potency [2]: inactive
- Potency [3]: 48.6 µM (active)
- Potency [6]: inactive
- Potency [10]: inactive
- outcome [9]: inactive
- Potency [7]: inactive
- Potency [5]: inactive
- Potency [8]: inactive
